According to PubChem BioAssay (NCATS):
Values joined by “and” are separate entries in the source; they are usually repeats but may differ in a detail not shown here. Equal values may be shown once. Inconclusive results are not listed. Active and inactive are the calls of the source. The call rests on the fitted dose curve; in most records, active means well fitted curve in the direction sought with a large enough effect; inconclusive means small, poorly fitted or top-dose-only effect, or another doubt; inactive means no such curve, though single readings can be large; an effect the other way counts as inactive or inconclusive.

How the values were obtained:
KB-3-1 = experiment: Cytotoxic Profiling of Annotated Libraries Using Quantitative High-Throughput Screening (AID 1296008); settings: Five cell lines viability, CellTiter-Glo ATP luminescence, 48-72 h; max response: hits give low values; further: nearly all actives have a fitted effect of over 60% in size
Method in brief: (§1)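 Cytotoxicity was measured as CellTiter-Glo ATP luminescence, read after 10 min at room temperature. Compound treatment of the cells lasted 48 or 72 hr at 37 degrees Celsius in a qHTS format.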

NIH3T3 = experiment: as above; settings: Five cell lines viability, CellTiter-Glo ATP luminescence, 48-72 h; max response: hits give low values
Method in brief: as §1

MKL-1 = experiment: qHTS assay to identify novel small-molecules to repurpose for Merkel cell carcinoma treatment (AID 1296009); settings: MCC and control cell lines, CellTiter-Glo viability, 72 h; series mostly up to 46 µM; further: nearly all actives have a fitted effect of over 60% in size
Method in brief: (§2)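 72 hr, 37 degree celsius; NPC 8-pt / MIPE 11-pt dose response; compound pinned in DMSO; CellTiter-Glo, 10 min RT, luminescence; normalized to no-cell and DMSO controls.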

MKL-2 = experiment: as above; settings: MCC and control cell lines, CellTiter-Glo viability, 72 h; series mostly up to 46 µM
Method in brief: as §2

UISO = experiment: as above; settings: MCC and control cell lines, CellTiter-Glo viability, 72 h; series mostly up to 46 µM
Method in brief: as §2

WaGa = experiment: as above; settings: MCC and control cell lines, CellTiter-Glo viability, 72 h; series mostly up to 46 µM
Method in brief: as §2

CASKI = experiment: Primary qHTS to identify gynecologic anti-cancer compounds using libraries of approved drugs and bioactive compounds (AID 1345084); settings: Gynecologic cancer cell panel viability, ATPlite luminescence, 48 h; series mostly up to 57.5 µM; further: nearly all actives have a fitted effect of over 55% in size
Method in brief: (§3)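 Five-concentration response, 48 h; readout is ATP-driven luciferase luminescence.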

Es-2 = experiment: as above; settings: Gynecologic cancer cell panel viability, ATPlite luminescence, 48 h; series mostly up to 57.5 µM
Method in brief: as §3

HeLa = experiment: as above; settings: Gynecologic cancer cell panel viability, ATPlite luminescence, 48 h; series mostly up to 57.5 µM
Method in brief: as §3

Hek293T [1] = experiment: as above; settings: Gynecologic cancer cell panel viability, ATPlite luminescence, 48 h, control line for the selectivity index; series mostly up to 57.5 µM
Method in brief: as §3

JEG-3 = experiment: as above; settings: Gynecologic cancer cell panel viability, ATPlite luminescence, 48 h; series mostly up to 57.5 µM
Method in brief: as §3

MCC-13 = experiment: qHTS assay to identify novel small-molecules to repurpose for Merkel cell carcinoma treatment (AID 1296009); settings: MCC and control cell lines, CellTiter-Glo viability, 72 h; series mostly up to 46 µM; further: nearly all actives have a fitted effect of over 60% in size
Method in brief: as §2

PA-1 = experiment: Primary qHTS to identify gynecologic anti-cancer compounds using libraries of approved drugs and bioactive compounds (AID 1345084); settings: Gynecologic cancer cell panel viability, ATPlite luminescence, 48 h; series mostly up to 57.5 µM; further: nearly all actives have a fitted effect of over 55% in size
Method in brief: as §3

MCC-26 = experiment: qHTS assay to identify novel small-molecules to repurpose for Merkel cell carcinoma treatment (AID 1296009); settings: MCC and control cell lines, CellTiter-Glo viability, 72 h; series mostly up to 46 µM; further: nearly all actives have a fitted effect of over 60% in size
Method in brief: as §2

C33A = experiment: Primary qHTS to identify gynecologic anti-cancer compounds using libraries of approved drugs and bioactive compounds (AID 1345084); settings: Gynecologic cancer cell panel viability, ATPlite luminescence, 48 h; series mostly up to 57.5 µM; further: nearly all actives have a fitted effect of over 55% in size
Method in brief: as §3

CAOV3 = experiment: as above; settings: Gynecologic cancer cell panel viability, ATPlite luminescence, 48 h; series mostly up to 57.5 µM
Method in brief: as §3

OV90 = experiment: as above; settings: Gynecologic cancer cell panel viability, ATPlite luminescence, 48 h; series mostly up to 57.5 µM
Method in brief: as §3

HEK293T [2] = experiment: qHTS assay to identify novel small-molecules to repurpose for Merkel cell carcinoma treatment (AID 1296009); settings: MCC and control cell lines, CellTiter-Glo viability, 72 h; at 44.8 µM (top of the series) unless noted; further: nearly all actives have a fitted effect of over 60% in size
Method in brief: as §2

HACAT = experiment: as above; settings: MCC and control cell lines, CellTiter-Glo viability, 72 h; at 44.8 µM (top of the series) unless noted
Method in brief: as §2
On the % scale 0 is the no-effect control and ±100 the full control effect; potency means the concentration at half of the fitted maximal effect.

Nc1ccc(-c2ccc3ncc4ccc(=O)n(-c5cccc(C(F)(F)F)c5)c4c3c2)cn1
active: Potency (KB-3-1) 4.2 nM and 65.1 nM | Potency (NIH3T3) 20.9 nM and 103 nM | Potency (MKL-1) 0.148 µM | Potency (MKL-2) 0.132 µM | Potency (UISO) 0.0332 µM | Potency (WaGa) 0.372 µM | Potency (CASKI) 1 µM | Potency (Es-2) 0.316 µM | Potency (HeLa) 2.51 µM | Potency (Hek293T [1]) 0.316 µM | Potency (JEG-3) 8.91 µM

CC1(COc2ccc3c(c2)ncn3-c2ccc3cccc(N4CCC(N)CC4)c3n2)COC1
active: Potency (KB-3-1) 5.9 µM | Potency (NIH3T3) 2.96 µM | Potency (MCC-13) 18.7 µM | Potency (MKL-2) 18.7 µM | Potency (Es-2) 28.2 µM | Potency (HeLa) 20 µM | Potency (Hek293T [1]) 20 µM | Potency (PA-1) 8.91 µM

Cc1ccc(C(=O)N(CCCN)[C@@H](c2nc3cc(Cl)ccc3c(=O)n2Cc2ccccc2)C(C)C)cc1
inactive: max response (NIH3T3) -42.8% | Potency (UISO)
active: Potency (KB-3-1) 0.0008 µM | Potency (MCC-13) 0.0296 µM

Cc1cccc2c1CC[C@H](CN1CCC(c3c(Cl)cccc3Cl)CC1)C[C@@H]2O
active: Potency (PA-1) 11.2 µM
inactive: max response (KB-3-1) -8.1% | max response (NIH3T3) -20.2% | Potency (MCC-26) | Potency (MKL-1) | Potency (MKL-2) | Potency (WaGa) | Potency (C33A) | Potency (CAOV3) | Potency (CASKI) | Potency (Es-2) | Potency (OV90)

CC(=O)Nc1cccc(-n2c(=O)n(C3CC3)c(=O)c3c(Nc4ccc(I)cc4F)n(C)c(=O)c(C)c32)c1
inactive: max response (KB-3-1) -5.06% and 7.25% | Potency (MCC-26) | Potency (MKL-1) | Potency (MKL-2) | Potency (UISO) | Potency (WaGa) | Potency (C33A) | Potency (CASKI) | Potency (HeLa) | Potency (Hek293T [1]) | Potency (JEG-3) | Potency (PA-1)
active: Potency (NIH3T3) 418 nM and 259 nM

NC(=O)c1nnn(Cc2cc(Cl)c(C(=O)c3ccc(Cl)cc3)c(Cl)c2)c1N
inactive: max response (KB-3-1) -25.7% | Potency (MCC-13) | Potency (MCC-26) | Potency (MKL-1) | Potency (MKL-2) | Potency (UISO) | Potency (WaGa)

Cn1cc(-c2ccc3nnc(Sc4ccc5ncccc5c4)n3n2)cn1
inactive: max response (KB-3-1) 3.63% | outcome (HEK293T [2]) | Potency (MCC-13) | Potency (MCC-26) | Potency (MKL-1) | Potency (MKL-2) | Potency (UISO) | Potency (WaGa)

CCn1c(-c2nonc2N)nc2cncc(CNC3CCNCC3)c21
inactive: max response (KB-3-1) 3.41% and -9.32% | outcome (HACAT) | Potency (MCC-13) | Potency (MCC-26) | Potency (MKL-1) | Potency (UISO) | Potency (CASKI) | Potency (Es-2) | Potency (HeLa) | Potency (JEG-3) | Potency (PA-1)

Cc1ccc(NC(=O)c2ccc(CN3CCN(C)CC3)cc2)cc1Nc1nc(-c2cccnc2)cs1
inactive: max response (KB-3-1) -13.9% | Potency (MCC-13) | Potency (MCC-26) | Potency (MKL-1)

CN(C)CC[C@H](CSc1ccccc1)Nc1ccc(S(=O)(=O)NC(=O)c2ccc(N3CCN(Cc4ccccc4-c4ccc(Cl)cc4)CC3)cc2)cc1[N+](=O)[O-]
active: Potency (MKL-1) 1.18 µM | Potency (MKL-2) 0.235 µM | Potency (WaGa) 0.264 µM
inactive: max response (KB-3-1) 2.51% | Potency (MCC-13) | Potency (MCC-26)

CN(C)CCN(C)C(=O)c1ccc(NC(=O)Nc2ccc(-c3nc(N4CCOCC4)c4ccn(CC(F)(F)F)c4n3)cc2)cc1
inactive: Potency (MCC-13)
active: Potency (KB-3-1) 0.0015 µM | Potency (NIH3T3) 0.059 µM | Potency (UISO) 0.105 µM

C[C@H]1O[C@@H](n2cc(F)c(=O)[nH]c2=O)[C@H](O)[C@H]1O
inactive: max response (KB-3-1) -15.3% | Potency (MCC-13) | Potency (MCC-26) | Potency (MKL-1) | Potency (MKL-2)

CN[C@H]1[C@@H](O[C@@H]2[C@H](O[C@@H]3[C@@H](O)[C@@H](O)[C@@H](N=C(N)N)[C@@H](O)[C@@H]3N=C(N)N)O[C@H](C)[C@@]2(O)C=O)O[C@@H](CO)[C@@H](O)[C@H]1O
inactive: outcome (KB-3-1) | activity change, negative = cytotoxicity (MCC-13) 0.63% [at 9.22 µM] | activity change, negative = cytotoxicity (MCC-26) -1.52% [at 9.22 µM] | activity change, negative = cytotoxicity (MKL-1) 0.557% [at 9.22 µM] | activity change, negative = cytotoxicity (MKL-2) 13.1% [at 9.22 µM] | activity change, negative = cytotoxicity (UISO) -3% [at 9.22 µM] | activity change, negative = cytotoxicity (WaGa) 11.2% [at 9.22 µM]

O=C(O)c1ccc(O)c2ncc(N3CCOCC3)cc12
inactive: max response (KB-3-1) 3.25% | outcome (HACAT) | Potency (MCC-13)
active: Potency (MKL-1) 16.6 µM | Potency (MKL-2) 14.8 µM | Potency (WaGa) 23.5 µM

CC[C@H](CC#N)OC(=O)N[C@@H](C)c1cccc(NC(=O)Nc2ccc(-c3cnco3)c(OC)c2)c1
inactive: Potency (JEG-3)
active: Potency (KB-3-1) 1.32 µM and 1.64 µM | Potency (NIH3T3) 1.18 µM and 1.3 µM | Potency (MCC-13) 4.18 µM | Potency (Es-2) 1.78 µM | Potency (Hek293T [1]) 1.78 µM | Potency (PA-1) 0.355 µM

CC(C)Oc1cc(Nc2nc(N[C@@H](C)c3ccc(F)cn3)ncc2Cl)[nH]n1
active: Potency (KB-3-1) 10.5 µM | Potency (NIH3T3) 5.26 µM | Potency (MCC-26) 14.8 µM
inactive: Potency (MKL-1) | Potency (MKL-2)

O=C(NC[C@H](O)CO)c1ccncc1Nc1ccc(I)cc1F
active: Potency (NIH3T3) 8.33 µM | Potency (MKL-2) 6.62 µM
inactive: outcome (KB-3-1) | Potency (MCC-26) | Potency (UISO) | Potency (WaGa)

O=C(Nc1cccc(C(F)(F)F)c1)Nc1cc(S(=O)(=O)NC2CC2)ccc1-c1ccsc1
inactive: max response (NIH3T3) -27% | Potency (MCC-13) | Potency (MKL-1) | Potency (MKL-2) | Potency (UISO) | Potency (WaGa) | Potency (C33A) | Potency (CAOV3) | Potency (CASKI) | Potency (Es-2) | Potency (HeLa) | Potency (Hek293T [1]) | Potency (JEG-3) | Potency (OV90) | Potency (PA-1)

CCN(CC)CCCCNc1nc2cc(Cl)c(Cl)cc2nc1-c1ccc(-c2cccs2)s1
inactive: Potency (MCC-26)
active: Potency (KB-3-1) 13.2 µM | Potency (MKL-1) 23.5 µM | Potency (MKL-2) 14.8 µM

CN[C@@H]1CN(c2ccc3c(=O)c(C(=O)O)cn(-c4nccs4)c3n2)C[C@@H]1OC
active: Potency (NIH3T3) 0.512 µM | Potency (MKL-1) 1.82 µM | Potency (MKL-2) 3.23 µM | Potency (WaGa) 1.15 µM
inactive: Potency (MCC-26)
